Measured values taken from PubChem BioAssay (NCI).
This is part of a sample that, as a whole, favours compounds with a hit. Of some 83,000 tested, about 20% had one in any assay.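 Single-concentration screen, 48 h exposure, 96-well plates. Endpoint: percent growth. Below 10 = active.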 Unmarked numbers belong to inactive results. Activity calls are given as the source filed them.

Tests used:
Test in all cases: NCI-60 one-dose screen, 48 h (100 = growth as untreated, 0 = no growth, -100 = all killed)
Conditions in all cases: 10 µM unless noted
DU-145 prostate = system: DU-145 prostate
K-562 leukemia = system: K-562 leukemia
MALME-3M melanoma = system: MALME-3M melanoma
MDA-MB-231 breast = system: MDA-MB-231 breast
RXF 393 renal = system: RXF 393 renal
SF-268 CNS = system: SF-268 CNS
SF-295 CNS = system: SF-295 CNS
SF-539 CNS = system: SF-539 CNS
UACC-257 melanoma = system: UACC-257 melanoma
M14 melanoma = system: M14 melanoma
HCT-15 colon = system: HCT-15 colon
HT29 colon = system: HT29 colon
SNB-75 CNS = system: SNB-75 CNS
SNB-19 CNS = system: SNB-19 CNS
U251 CNS = system: U251 CNS
PC-3 prostate = system: PC-3 prostate
SK-MEL-5 melanoma = system: SK-MEL-5 melanoma
UACC-62 melanoma = system: UACC-62 melanoma
LOX IMVI melanoma = system: LOX IMVI melanoma
SK-MEL-28 melanoma = system: SK-MEL-28 melanoma

SMILES: C=C(C)[C@@H]1CC[C@]2(C)[C@H](CC[C@@H]3[C@@H]([C@@](C)(O)CCC=C(C)C)CC[C@]32C)[C@@]1(C)CCC(=O)N1CCN(C)CC1
- growth (DU-145 prostate): -80% [100 µM] (active)
- growth (K-562 leukemia): 1.77% [100 µM] (active)
- growth (MALME-3M melanoma): -89.6% [100 µM] (active)
- growth (MDA-MB-231 breast): -95.8% [100 µM] (active)
- growth (RXF 393 renal): -93.7% [100 µM] (active)
- growth (SF-268 CNS): -79.4% [100 µM] (active)
- growth (SF-295 CNS): -88.7% [100 µM] (active)
- growth (SF-539 CNS): -94% [100 µM] (active)
- growth (UACC-257 melanoma): -59.9% [100 µM] (active)
- growth (M14 melanoma): -70.5% [100 µM] (active)
- growth (HCT-15 colon): -92.8% [100 µM] (active)
- growth (HT29 colon): -70.8% [100 µM] (active)
- growth (SNB-75 CNS): -92.5% [100 µM] (active)
- growth (SNB-19 CNS): -95.3% [100 µM] (active)
- growth (U251 CNS): -78.6% [100 µM] (active)
- growth (PC-3 prostate): -61.8% [100 µM] (active)
- growth (SK-MEL-5 melanoma): -99.1% [100 µM] (active)
- growth (UACC-62 melanoma): -95.2% [100 µM] (active)
- growth (LOX IMVI melanoma): -100% [100 µM] (active)
- growth (SK-MEL-28 melanoma): -92.1% [100 µM] (active)

SMILES: COc1cc(-c2cc(-c3ccc(Nc4ncnc5cc(Cl)ccc45)cc3)nc(N3CCCCC3)n2)cc(OC)c1OC
- growth (DU-145 prostate): 102%
- growth (K-562 leukemia): 92.3%
- growth (MALME-3M melanoma): 95.1%
- growth (MDA-MB-231 breast): 92%
- growth (RXF 393 renal): 106%
- growth (SF-268 CNS): 88.4%
- growth (SF-295 CNS): 104%
- growth (SF-539 CNS): 93.6%
- growth (UACC-257 melanoma): 111%
- growth (M14 melanoma): 106%
- growth (HCT-15 colon): 99.5%
- growth (HT29 colon): 87.7%
- growth (SNB-75 CNS): 108%
- growth (SNB-19 CNS): 100%
- growth (U251 CNS): 98.9%
- growth (PC-3 prostate): 88.1%
- growth (SK-MEL-5 melanoma): 97.7%
- growth (UACC-62 melanoma): 95.5%
- growth (LOX IMVI melanoma): 97.3%
- growth (SK-MEL-28 melanoma): 108%

SMILES: O=C(NCCCNC(=O)OCc1ccc2cccc(O)c2n1)OCc1ccc2cccc(O)c2n1
- growth (DU-145 prostate): 28.7%
- growth (K-562 leukemia): 14.1%
- growth (MALME-3M melanoma): 72.3%
- growth (MDA-MB-231 breast): 70%
- growth (RXF 393 renal): 0.757% (active)
- growth (SF-268 CNS): 54%
- growth (SF-295 CNS): 38.7%
- growth (SF-539 CNS): 35.1%
- growth (UACC-257 melanoma): 53.9%
- growth (M14 melanoma): 38.9%
- growth (HCT-15 colon): 1.71% (active)
- growth (HT29 colon): 17%
- growth (SNB-75 CNS): 28.4%
- growth (SNB-19 CNS): 54.6%
- growth (U251 CNS): 39.8%
- growth (PC-3 prostate): 56.6%
- growth (SK-MEL-5 melanoma): 61.5%
- growth (UACC-62 melanoma): 39.6%
- growth (LOX IMVI melanoma): -73.2% (active)
- growth (SK-MEL-28 melanoma): 64.3%
